This is a sample that favours compounds with a hit; in the whole collection about 17% have one here.
ATXN2 expr inh: inhibitors of ATXN2 expression; Potency, µM (doses to about 57 µM), inactives show top-dose activity change, negative = inhibition, hits mostly inhibitors; HEK-293 ATXN2-luciferase reporter, luminescence, 24 h; actives 0.72% (n = 360,000); note: % is set by controls: 0 for no effect and ±100 for the full control effect; nearly all actives have a fitted effect of over 55% in size
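qHTS (up to 57 uM final) was run with 24 h compound exposure of reporter cells at 37 °C. Each well was multiplexed: SteadyGlo luminescence measured ATXN2-luciferase expression after a fluorogenic Gly-Phe-AFC viability readout (25 uM final).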
TGFb SMAD3 inh: inhibitors of TGF-b signaling; AID 588855; Potency, µM (doses to about 46.1 µM), inactives show at the highest dose activity, negative = inhibition, hits mostly inhibitors; actives 1.2% (n = 410,000); HepG2 CAGA-GFP TGF-b/SMAD3 reporter, GFP fluorescence, 18 h; TGF-beta stimulated, 500 pg/mL final; note: % is set by controls: 0 for no effect and ±100 for the full control effect; nearly all actives have a fitted effect of over 65% in size
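Inhibition of TGF-beta-driven CAGA-GFP reporter expression in HEPG2 cells is measured by cellular GFP fluorescence after 18 h stimulation with 500 pg/mL recombinant TGF-beta in 1% FBS medium at 37 degrees C.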
TDP1 cell CPT: growth inhibition of DT40 Tdp1-/-;hTDP1 cells with camptothecin (screen for TDP1 inhibitors) | chicken DT40 Tdp1-/-;hTDP1 cells + 20 nM CPT, ATP luminescence, 48 h | Potency, µM (top dose mostly 46.2 µM), without a hit: at the top dose activity change, negative = growth inhibition, actives largely listed as inhibitors | actives 12% (n = 420,000) | AID 686979; note: % is set by controls: 0 for no effect and ±100 for the full control effect; nearly all actives have a fitted effect of over 55% in size
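Cell growth measured by CellTiter-Glo luminescence after a minimum 48 h, 37 C compound exposure with 20 nM CPT in Tdp1-knockout DT40 cells stably expressing hTDP1, seeded 400/well; qHTS titration format.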
HepG2 tox: kills HepG2 cells in TGF-b inhibitor counter-screen. HepG2 CAGA-GFP viability, ATP luminescence, 18 h. Potency, µM (doses to about 46.1 µM), without a hit: at the top dose activity change, negative = cytotoxicity, usual class: cytotoxic. actives 0.76% (n = 410,000). AID 588856
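CellTiter-Glo luminescence gave cytotoxicity after 18 hours at 37 degrees C. The cells were HepG2 CAGA-GFP in 1% FBS DMEM, stimulated with 500 pg/mL TGF-beta after compound addition. %Activity was normalised to no-cell wells (complete cell-killing) and DMSO (no toxicity), and curves were fitted and classified.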
DT40 TDP1 no CPT: qHTS for Inhibitors of human tyrosyl-DNA phosphodiesterase 1 (TDP1): qHTS in cells in absence of CPT | DT40 Tdp1-/- hTDP1 cells, no CPT, ATP luminescence, 48 h | actives 15% (n = 420,000) | Potency, µM (highest dose often 46.2 µM), inactives show at the highest dose activity change, negative = growth inhibition, usual class: inhibitors; note: % is set by controls: 0 for no effect and ±100 for the full control effect; nearly all actives have a fitted effect of over 55% in size
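DT40 Tdp1-/-;hTDP1 cells, no CPT (DMSO vehicle only), 400 cells/well; compounds pin-transferred; ≥48 hr, 37 °C; CellTiter-Glo 30 min RT dark, luminescence read.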
ATXN viability: viability counter-screen for ATXN expression inhibitors; S2 cells (HEK-293 line with an ATXN2-luciferase reporter) viability, CellTiter-Fluor protease fluorescence, 24 h; Potency, µM (doses to about 56.7 µM), actives largely listed as cytotoxic; actives 0.49% (n = 400,000); note: nearly all actives have a fitted effect of over 40% in size
An asterisk follows results filed as active; i = inactive; ? = inconclusive; nt = no result shown; [ ] = dose if it differs, or a comment. Calls come from the whole dose curve; as a rule, active = well fitted curve in the direction sought with a large enough effect; inconclusive = small, poorly fitted or top-dose-only effect, or another doubt; inactive = no such curve, though single readings can be large; an effect the other way counts as inactive or inconclusive. Potency is the fitted concentration of half-maximal effect.

SMILES	ATXN2 expr inh	TGFb SMAD3 inh	TDP1 cell CPT	HepG2 tox	DT40 TDP1 no CPT	ATXN viability
O=C(N1CCN=C1SCc1cccnc1)C12CC3CC(CC(C3)C1)C2	11%	-9%	?	-21%	15µM*	i
CCN1/C(=C/c2ccc3cc(C)ccc3[n+]2CC)Sc2ccccc21	nt	132%	0.065µM*	-84%	0.058µM*	nt
Cc1noc(C)c1COc1ccccc1C(=O)N1CCN(S(=O)(=O)c2cccc(Cl)c2)CC1	-15%	-17%	-14%	-9%	-17%	i
Cc1ccc(NC(=O)Cn2c(=O)n(Cc3nc(-c4ccccc4)no3)c(=O)c3cc4c(cc32)OCO4)cc1F	6%	0%	-28%	3%	?	i
Cc1ccc(CCNS(=O)(=O)c2ccc3c(c2)C(C(C)C)C(=O)N3)cc1 (stereo not drawn)	-34%	?	?	-40%	21µM*	i
COc1ccc(-n2c(C)cc(/C=C3\SC(=O)NC3=O)c2C)cc1	65%	0%	7%	-50%	2%	i
Cc1cc(C)c(C)c(S(=O)(=O)N2CCN(CC(=O)Nc3sccc3C#N)CC2)c1C	-2%	?	26µM*	-20%	?	i
COC(=O)c1sccc1NC(=O)C1CCCCC1C(=O)O (stereo not drawn)	nt	-9%	3%	-33%	-1%	i
COC(=O)/C=C/c1ccc2c(c1)OCO2	4%	1%	-6%	-9%	1%	i
CCCCOCCCNC(=O)C[C@@H]1C[C@@]2(C(=O)OCC)CCCC=C2N(CCc2ccc(OC)c(OC)c2)C1=O	nt	nt	21µM*	nt	?	nt
CC(C)C[C@H]1CN(CCCC[C@H]2CNC(=O)C(=O)N2CCc2ccccc2)C(=O)C(=O)N1CCC1CCCCC1	10%	nt	-2%	nt	-6%	i
O=C(O)CCCN1C(=O)C(=O)/C(=C(/O)c2ccccc2)C1/C=C/c1ccccc1 (stereo not drawn)	-16%	2%	?	-10%	-11%	i
COc1ccc(CCNc2ncnc3c2c(-c2ccccc2)cn3-c2cccc(Cl)c2)cc1OC	nt	-15%	7.3µM*	-30%	9.2µM*	nt
Cc1ccc(C(=O)n2nc(C#N)c(C#N)c2N)cc1	22%	2%	3%	5%	2%	i
Cc1onc(NC(=O)c2ccc(Cl)cc2Cl)c1Br	6%	-23%	?	-19%	10µM*	i
CCOC(=O)Cn1cc(/C=C/[N+](=O)[O-])c2ccccc21	nt	16µM*	15µM*	-72%	23µM*	nt
O=C1c2ccccc2C(=O)N1CCc1c(-c2ccccc2)[nH]c2ccccc12	?	?	?	-9%	15µM*	?
Cc1nn(C)c(C)c1NC(=O)CC12CC3CC(CC(C3)C1)C2	nt	1%	?	1%	?	i
C=CCSc1nnc(-c2ccncc2)n1-c1ccc(OCC)cc1	-3%	-5%	-9%	-1%	-14%	i
COc1ccccc1CNc1nc(NCc2ccc(C(C)C)cc2)c2sccc2n1	32µM*	?	9.2µM*	-101%	2.9µM*	nt
COc1ccccc1CNS(=O)(=O)c1c(C)nc2sc(C)cn2c1=O	nt	-5%	10%	3%	8%	nt
COc1cc(CN2CCCC(n3cc(C(=O)N4CCCCC4)nn3)C2)cc(OC)c1 (stereo not drawn)	nt	nt	?	nt	23µM*	i
COc1cccc(C(=O)NC(=S)Nc2ccc(N3CCCC3)cc2)c1	-9%	1%	?	-4%	16µM*	i
COc1ccc(-c2csc(NCCc3nc4cc(Cl)c(N5CCCCC5)cc4n3CCOCCO)n2)cc1	?	?	23µM*	-12%	9.2µM*	?
CN(C)c1nc(N)c([N+](=O)[O-])c(NCc2ccccc2)n1	-12%	3%	-17%	-30%	-1%	i
SMILES	ATXN2 expr inh	TGFb SMAD3 inh	TDP1 cell CPT	HepG2 tox	DT40 TDP1 no CPT	ATXN viability
Cc1cc(C)c(C)c(S(=O)(=O)N2CCN(CC(=O)Nc3ccc([N+](=O)[O-])cc3)CC2)c1C	-3%	-6%	-5%	9%	-24%	i
Cc1cccc(C)c1NC(=O)C(C)c1ccc(-c2ccccc2)c(F)c1 (stereo not drawn)	-18%	?	23µM*	0%	16µM*	i
CC1Cc2cc(S(=O)(=O)NCc3ccccc3Cl)ccc2N1C(=O)C1CCC1 (stereo not drawn)	-24%	?	15µM*	-17%	7.3µM*	i
CCOC(=O)c1c(C)[nH]c(C)c1S(=O)(=O)NCCN1CCN(c2cc(Cl)ccc2C)CC1	nt	11µM*	?	-115%	13µM*	i
O=C1NC[C@H](Cc2ccccc2)N(C[C@H]2CCCN2C[C@H](Cc2ccccc2)N2C[C@H](Cc3ccccc3)N(CCc3ccccc3)C(=O)C2=O)C1=O	?	?	?	-34%	16µM*	18µM*
Cc1ccc(CN2CCN(/N=C/c3cccn3C)CC2)c(C)c1	nt	-27%	23µM*	-14%	23µM*	i
CCN(C(=O)CSc1ncc2c(n1)-c1cc(Cl)ccc1N(Cc1ccccc1)S2(=O)=O)c1cccc(C)c1	-8%	-7%	?	-17%	16µM*	i
Cc1ccccc1CN1C(=O)c2ccccc2S(=O)c2ccc(C(=O)NC3CCC(C)CC3)cc21 (stereo not drawn)	nt	-3%	?	5%	-29%	nt
Cc1cc2c(cc1C)NC(c1c(C)n(C)n(-c3ccccc3)c1=O)C1=C(CC(C)(C)CC1=O)N2 (stereo not drawn)	36%	1%	16µM*	-37%	?	i
COc1ccc(Nc2ncc(C(=O)N3CCN(c4cccc(Cl)c4)CC3)c3ccccc23)cc1	?	-6%	15µM*	-27%	4.6µM*	i
COc1cc(C2CC(=O)Nc3cc4c(cc32)OCO4)cc(OC)c1O (stereo not drawn)	-25%	-20%	3%	-36%	?	i
CCOc1ccc(NC(=O)CN(C)C(=O)CCCc2nc3ccccc3c(=O)[nH]2)cc1OCC	6%	22%	-10%	8%	-2%	i

Source: PubChem
